# SARS 3CLpro inh = SARS-CoV 3CLpro protease inhibition; P0C6X7; 0.14% of 290,000 active; inhibition, % at 6 µM; recombinant SARS-CoV 3CLpro, quenched FRET peptide cleavage; in the data active = inhibition above about 12%
# BJeLR lethal = BJeLR cell viability loss | BJeLR (HRASV12) viability, CellTiter-Glo ATP luminescence, 48 h | inhibition, % (test concentration not listed) | 0.17% of 300,000 active | AID 1554; in the data active = inhibition above about 50%
# PriA SSB inh = K. pneumoniae PriA-SSBct interaction inhibition. AlphaScreen SSBct-PriA binding, biotinylated peptide. 0.6% of 430,000 active. inhibition, % at 33 µM; in the data active = inhibition mostly above about 37%, no sharp cut-off; inactive = mostly below about 20%;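 also: plate controls were negative control peptide for no effect and reference peptide for full effect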
# * hit, by the source's call; i = inactive; . = no result given; ! = a repeat was not active. Sampled rows, rich in hits. Any-hit rate of the full collection: about 0.78%.
SMILES,SARS 3CLpro inh,BJeLR lethal,PriA SSB inh
Cn1nc(CNC(=O)[C@H]2CC(=O)N(c3ccc(F)cc3)C2)c2c1CCOC2,.,.,1.0
Ic1ccc(Cn2c(-c3ccc(I)o3)nc3ccccc32)o1,.,.,1.0
COc1ccc(-c2csc(NC(=O)/C=C/c3ccc([N+](=O)[O-])cc3)n2)cc1OC,.,.,69.0*
CC1=CC(=O)C(C(C)C)=C/C1=N/OS(=O)(=O)c1ccccc1,4.3,115.8*,.
Cc1cc(CNC(=O)C2CCN(S(C)(=O)=O)CC2)no1,.,.,-8.0
CCN(CC)CCN(C(=O)c1ccc2c(c1)CCCC2)c1nc2ccc(OC)cc2s1,-1.3,0.7,46.0*!
COc1ccc(N/C=C/C(=O)c2cc(OC)c(OC)c(OC)c2)cc1,-2.7,53.0*,-5.2
O=C(CSc1cccc2cccnc12)N/N=C/c1ccc(Br)cc1,.,.,i
CC(=O)Nc1cc(C)nn1-c1nc(C)cc(=O)[nH]1,.,.,24.0
O=C(NCCn1ccnc1-c1ncccn1)NCc1ccc(Cl)cc1,.,.,32.0
CCOC(=O)C(C)Sc1nc(-c2ccccn2)ncc1OC (stereo unspecified),-0.6,4.0,90.1*
Cc1cccc(OCCOC(=O)C2CCN(S(=O)(=O)c3ccc(C)c(C)c3)CC2)c1,4.3,1.9,46.7*
O=c1[nH]cnc2c(-c3ccccc3)csc12,.,.,1.0
Cc1nnc(NC(=O)CSc2nccn2Cc2ccc3c(c2)OCO3)s1,.,.,-4.0
CCOc1cc(C(N)=O)cc(OCC)c1OCC,6.7,-2.9,-24.4
CN(CC(=O)N1CCC[C@H](Cc2nc(-c3ccccc3F)no2)C1)S(C)(=O)=O,.,.,-14.0
COc1cnc(-c2ccccn2)nc1Cl,.,.,39.9
COC(=O)CN1CCC(COCc2ccc(Cl)cc2)CC1,.,.,-15.0
CC(C)CNS(=O)(=O)c1ccc2nc(NC(=O)c3ccccc3Cl)sc2c1,.,.,41.0*
COc1ccc(C(=O)N2CCC(c3nnc(-c4ccco4)o3)CC2)cc1,.,.,-12.0
O=C(NCc1ccc2c(c1)OCO2)C1CCCN(c2ccc(-c3ccco3)nn2)C1 (stereo unspecified),.,.,-1.0
Cc1ccc(-c2ccc(=O)n(CCCC(=O)Nc3ccc(F)c(F)c3)n2)cc1,.,.,5.0
O=C(NCc1cccnc1)N(c1ccccc1)c1ccccc1,.,.,37.0*
Cc1cc(N2CCCCC2)nc(Nc2ccc(NC(=O)c3cccc4ccccc34)cc2)n1,.,.,6.0
O=C(Nc1nnc(-c2ccc(F)cc2)o1)C1CCCN1S(=O)(=O)c1cccs1 (stereo unspecified),.,-3.8,-4.0
SMILES,SARS 3CLpro inh,BJeLR lethal,PriA SSB inh
COc1ccc(C(=O)Oc2ccc(F)cc2C(=O)/C=C/c2ccc(OC)c(OC)c2)cc1,2.4,-4.2,11.7
COc1cnc(-c2ccccn2)nc1Oc1c(C)cccc1C,2.6,-2.7,48.7*
CCCNS(=O)(=O)c1cc(Cl)ccc1OC,3.1,9.2,-3.6
Cc1ccc(NC(=O)c2[nH]cnc2C(=O)NN)cc1,1.5,-0.4,-5.6
O=C(NCc1ccccc1)Nc1nccs1,.,.,-18.0
N#Cc1nc(-c2cccs2)oc1N1CCN(Cc2ccccc2)CC1,-6.7,-17.8,41.4*
Cn1cccc1C(CNC(=O)c1ccc(C(C)(C)C)cc1)N1CCCC1 (stereo unspecified),.,.,9.0
O=S(=O)(NCC1(c2cccs2)CCCC1)c1ccc(F)c(Cl)c1,.,.,-28.0
O=C(c1ccco1)N1CCN(S(=O)(=O)c2ccc(Cl)c(C(F)(F)F)c2)CC1,.,.,-5.0
COc1ccc(Nc2nc(NC(C)(C)C)nc(N3CCCC3)n2)c(OC)c1,1.2,-1.5,44.5*
Cc1nnc(NC(=O)Cn2ccc3ccccc32)s1,.,.,-1.0
CC1(C)C[C@H]2C=C(C=O)[C@]3(C=O)C[C@]3(C)[C@H]2C1,0.7,92.0*,4.4
CN1c2ccccc2C(C)(C)C12C=Nc1c(cc(N3CCOCC3)c3ccccc13)O2 (stereo unspecified),-4.3,13.2,-2.1
COc1cc(NCCC(=O)c2cccs2)c(OC)cc1Cl,6.9,10.6,39.5*
Nc1nnc(SCC(=O)c2cccc(Cl)c2)s1,.,.,6.0
N#Cc1nc(-c2ccc(Cl)cc2)oc1N1CCCCCC1,.,.,59.2*
COc1ccccc1C1(CNC(=O)COc2ccccc2)CCOCC1,.,.,-1.0
O=C(CSc1nccn1Cc1ccc2c(c1)OCO2)Nc1ccc2c(c1)OCCO2,.,.,11.0
O=C(NCCN1Cc2cc(Cl)ccc2OCC1=O)c1cccc(OC(F)(F)F)c1,.,.,-5.0
COc1cccc(N2CCN(c3ncnc4c3[nH]c3ccc(F)cc34)CC2C)c1 (stereo unspecified),1.1,36.4,42.1*
CCN(CC)c1ccc2nc3ccc(N)cc3[n+](-c3ccccc3)c2c1,.,.,53.6*
COc1ccc(C(=O)c2ccc(Cl)cc2)cc1,-2.2,2.2,-28.1
Sc1oc(-c2ccccc2)cc1C=Nc1ccccc1,3.2,6.5,40.8*
CCN(CC)CCN1C(=O)C(=O)C(=C(O)c2ccc(OC(C)C)cc2)C1c1ccncc1 (stereo unspecified),.,.,-10.6
COc1ccc(C(=O)Oc2c(CN3CCOCC3)cc(Cl)c3cccnc23)cc1,2.5,11.1,-9.0
Cc1ccccc1OCC(=O)NCCS(=O)(=O)N1CCN(c2ccccc2)CC1,.,.,-1.0
COc1ccccc1C(=O)NCCc1ccc(N2CCCC2)cc1,.,.,10.0
